# Measured values as given in PubChem BioAssay AID588835 (The Scripps Research Institute Molecular Screening Center, 2011).
# Active and inactive are the calls of the source. The rule behind the calls is not given here.
# Molecular target: Prolyl endopeptidase (Mus musculus) (UniProt Q9QUR6)
# Assay: in situ PREP and ABHD6 off-target inhibition, dose response, selectivity assay for PME-1 inhibitor project, cell-based, fluorescence, gel-based ABPP (AID 588835)
# Details: in situ gel-based competitive ABPP; series mostly up to 10 µM
# Chain of Prolyl endopeptidase (Mus musculus) (Q9QUR6 whole entry, looked up): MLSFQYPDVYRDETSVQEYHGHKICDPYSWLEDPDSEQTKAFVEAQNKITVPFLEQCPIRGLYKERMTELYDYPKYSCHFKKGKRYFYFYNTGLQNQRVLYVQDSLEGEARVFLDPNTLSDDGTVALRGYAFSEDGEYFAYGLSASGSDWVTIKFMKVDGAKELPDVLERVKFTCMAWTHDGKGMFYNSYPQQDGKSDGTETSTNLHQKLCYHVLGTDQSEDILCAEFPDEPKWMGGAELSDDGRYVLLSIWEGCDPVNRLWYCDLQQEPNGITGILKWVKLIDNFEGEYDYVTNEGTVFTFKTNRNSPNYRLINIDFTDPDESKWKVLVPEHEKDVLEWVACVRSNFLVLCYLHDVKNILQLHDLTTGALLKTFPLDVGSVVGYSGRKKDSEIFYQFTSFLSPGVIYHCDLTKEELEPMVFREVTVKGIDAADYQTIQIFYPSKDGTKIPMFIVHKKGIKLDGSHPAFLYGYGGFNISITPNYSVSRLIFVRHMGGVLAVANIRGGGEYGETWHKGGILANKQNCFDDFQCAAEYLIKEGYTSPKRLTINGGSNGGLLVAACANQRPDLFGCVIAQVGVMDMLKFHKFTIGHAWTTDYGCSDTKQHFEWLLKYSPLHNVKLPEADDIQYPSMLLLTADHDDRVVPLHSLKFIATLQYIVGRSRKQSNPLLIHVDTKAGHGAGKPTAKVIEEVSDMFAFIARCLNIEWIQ
smiles,measurement,value
CC[C@@]1(c2ccc(C)cc2)C(=O)N(C(=O)OC(C)C)N1C(=O)OC(C)C,outcome,inactive
